Assay outcomes deposited in PubChem BioAssay by several laboratories.
HSF-1 act: HSF-1 activators, primary screen, NIH3T3-HGL cells, MG132 stress, luminescence, single point. 1.7% of 300,000 active. activation, % at 9 µM. NIH3T3-HGL HSF-1 luciferase reporter, 8 h; 100% = twice DMSO control signal;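 active = mean replicate activation of at least 50% with a set share of replicates each reaching 50%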
NR0B1 inh: DAX1 (NR0B1) inhibitors, primary screen, cell-based, HEK293, Gal4-DAX1, luciferase luminescence | HEK293 Gal4-DAX1 luciferase reporter | inhibition, % at 6.75 µM | 0.99% of 340,000 active;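 active = inhibition above the mean over all tested compounds plus 3 SD, cut at about 4.2% in these data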;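 also: inhibition shows as a rise in luminescence from relieved DAX1 repression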
Target sequence (P51843 207-470 limits assumed): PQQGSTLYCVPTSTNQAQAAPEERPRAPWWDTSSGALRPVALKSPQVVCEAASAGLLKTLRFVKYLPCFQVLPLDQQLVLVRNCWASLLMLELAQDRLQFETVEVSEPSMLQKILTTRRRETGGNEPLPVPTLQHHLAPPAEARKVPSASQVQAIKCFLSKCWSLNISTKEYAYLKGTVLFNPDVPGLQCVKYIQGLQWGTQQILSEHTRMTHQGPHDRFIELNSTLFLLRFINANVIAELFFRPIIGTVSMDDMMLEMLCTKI
FXN GAA850 act: FXN promoter activators, primary screen, cell-based, luciferase luminescence, HEK293 lucGAA850. HEK293 lucGAA850 FXN promoter luciferase reporter, 24 h; percent of 10 µM SAHA response. activation, % at 6 µM. 0.56% of 360,000 active. AID 540364, 2011;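 active = activation above the average of all compounds screened plus 3 SD, cutoff fixed separately per campaign, cut at about 7.5% in these data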
HSF1 inh: HSF1 inhibitors in luciferase reporter cells, primary screen, cell-based, NIH3T3, luminescence | NIH3T3-HGL HSE-luciferase, MG132-induced, luminescence 8 h; stronger effect = lower value | activity change, negative = inhibition, % at 7.5 µM (by protocol) | 0.77% of 300,000 active;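 active = more than half of replicate wells show activity change below -50%, luminescence cut by over half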;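 also: luciferase reports HSF-1 transcriptional activity via heat shock element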
AHR act: AHR activators, primary screen, cell-based, luminescence, luciferase reporter, human; AHR-responsive luciferase reporter cells; Aryl hydrocarbon receptor (Homo sapiens), P35869; activation, % at 5 µM; 2.5% of 320,000 active; in the data active = activation above about 47%
GAA30 counter: GAA30 FXN promoter activators, confirmation, counter-screen for GAA850 frataxin promoter activator project, cell-based, luminescence, HEK293, lucGAA30, triplicate. 66% of 1,900 active. activation, % at 6 µM. HEK293 lucGAA30 FXN promoter luciferase, 24 h; DMSO = 0%, 5 µM ipriflavone = 100%. AID 588350, 2011. shares compounds with FXN GAA850 act;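 active = mean activation above the mean of solvent-only control wells plus 3 SD, cut at about 22% in these data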;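 also: counterscreen of GAA850 promoter hits where activity marks nonselective or luminescence artifacts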
FXN GAA850 conf: FXN GAA850 promoter activators in reporter cells, confirmation, cell-based, luminescence, HEK293 lucGAA850, triplicate | activation, % at 6 µM | AID 588351, 2011 | 86% of 1,900 active | shares compounds with FXN GAA850 act | HEK293 lucGAA850 FXN promoter luciferase reporter, 24 h; 100% = activation by SAHA;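 active = mean activation above a set limit taken from the primary screen, cut at about 8% in these data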
Large screens that a line does not name were inactive (follow-up assays come after a bar, where shown). Sampled rows, rich in hits. Any-hit rate of the full collection: about 5.4%.

c1cncc(-c2nn3c(Cn4nnc5ccccc54)nnc3s2)c1	FXN GAA850 act 16 | GAA30 counter inactive | FXN GAA850 conf inactive
CCOC(=O)c1cnc2c(ccc3ccccc32)c1NCCN(C)C	FXN GAA850 act 8.4 | GAA30 counter 22.6 | FXN GAA850 conf 17.1
COC(=O)C1C(=O)C2=C(CC1C)NC(C)=C(C(=O)OCCOc1ccccc1)C2c1ccc(C)o1 (stereo unspecified)	none
Cc1cc(O)ccc1N/C=C/c1onc(C)c1[N+](=O)[O-]	FXN GAA850 act 9.1 | GAA30 counter 121.5 | FXN GAA850 conf 39.4
CC1CCN(C(=O)c2[nH]cnc2C(=O)Nc2ccc(Cl)cc2)CC1	none (no result: HSF-1 act, HSF1 inh)
O=C(Nc1ccc(F)c(Cl)c1)c1cc(C2CCCCN2C(=O)CCc2ccccc2)on1 (stereo unspecified)	none (no result: HSF-1 act, NR0B1 inh, HSF1 inh, AHR act)
O=C(NCC(=O)N1CCCC(C(F)(F)F)C1)c1ccco1 (stereo unspecified)	none (no result: HSF-1 act, HSF1 inh)
C[C@H](CO)N1C[C@H](C)[C@H](CN(C)S(=O)(=O)c2cccs2)Oc2ccc(NC(=O)Nc3ccc4c(c3)OCO4)cc2CC1=O	FXN GAA850 act 10.3 (no result: HSF-1 act, HSF1 inh) | GAA30 counter inactive | FXN GAA850 conf 11.3
CC(C)(C)n1nnnc1C(c1ccc(C(F)(F)F)cc1)N(Cc1ccc(F)cc1)Cc1ccco1 (stereo unspecified)	FXN GAA850 act 8.7 | GAA30 counter inactive | FXN GAA850 conf 14
COc1ccc(C2C=C(C)Nc3nc4ccccc4n32)cc1 (stereo unspecified)	HSF-1 act inconclusive (no result: NR0B1 inh)
C[C@H](CO)N1C[C@H](C)[C@H](CN(C)S(=O)(=O)c2ccccc2)Oc2ccc(NC(=O)NC3CCCCC3)cc2CC1=O	FXN GAA850 act 8.5 (no result: HSF-1 act, HSF1 inh) | GAA30 counter inactive | FXN GAA850 conf 9.2
O=C1C(O)CCN1Cc1ccccc1 (stereo unspecified)	none (no result: HSF-1 act, HSF1 inh, AHR act)
NNC(=O)COc1cccc(C(F)(F)F)c1	none
COc1ccc2c(c1)Cc1sc(NC(C)=O)nc1-2	FXN GAA850 act 8.2 | GAA30 counter 111.1 | FXN GAA850 conf 31.9
Cc1ccc(-c2ccnc3c(Br)c(C)nn23)cc1	none
Cc1cccc(-n2cc(-c3ccccc3)c3c(=O)[nH]cnc32)c1	FXN GAA850 act 8.9 | GAA30 counter 23 | FXN GAA850 conf 11
CCCCNC(=S)N(CCN(CC)CC)Cc1cc2cc3c(cc2[nH]c1=O)OCO3	none
CCCCCC(=O)OCc1ccc(C2=CC(=O)CC(C)(C)C2=O)cc1	none (no result: HSF-1 act, HSF1 inh, AHR act)
COc1cc2c(cc1OC)-c1cc(NC3CCCCCC3)nc(=O)n1CC2	FXN GAA850 act 12 | GAA30 counter 26 | FXN GAA850 conf 12
CCOc1ccc(CN2C(=O)CC(=O)N(S(=O)(=O)c3ccc(OCC)cc3)C2=O)cc1	none
CCCCCc1ccc(-c2nnc(N)s2)cc1	HSF-1 act inconclusive, FXN GAA850 act 7.8 | GAA30 counter 78 | FXN GAA850 conf 21
CCOC(=O)N1CCN(Cc2nnc(-c3cccc(Br)c3)o2)CC1	none
Cc1ccc2nc(-c3ccc(SCC(=O)Nc4nnc(C)s4)nc3)[nH]c2c1	none (no result: HSF-1 act, HSF1 inh)
Cc1cc(C)n2nc(C(=O)N/N=C/c3ccccc3Cl)nc2n1	none
CC(O)C(O)C(O)C(O)/C=N/NC(=O)c1ccccc1 (stereo unspecified)	FXN GAA850 act 7.7 | GAA30 counter 23 | FXN GAA850 conf inactive
CC(=O)c1ccc(NC(=S)NC(=O)c2c(Cl)c(C)nn2C)cc1	NR0B1 inh 4.7, FXN GAA850 act 8.8 | GAA30 counter 23.2 | FXN GAA850 conf inactive
CCc1nnc(NC(=O)CCC(=O)N2CCN(Cc3ccc(F)cc3)CC2)s1	none
O=C(O)c1ccc(N/N=C/c2ccc(-c3cccc(Cl)c3)o2)cc1	NR0B1 inh 7.2, FXN GAA850 act 11.1, AHR act 128.0 | GAA30 counter 112.3 | FXN GAA850 conf 42.4
CCCCOC(=O)Nc1nnc(CC)s1	FXN GAA850 act 7.7 | GAA30 counter 51.0 | FXN GAA850 conf 27.4
CN(C)c1ncnc2sc(-c3ccccc3)cc12	FXN GAA850 act 9.0 | GAA30 counter 45.6 | FXN GAA850 conf 18.4
CC(=O)Nc1ccc2sc(C)nc2c1	none
Nc1nc(SCC(=O)Nc2ccccc2C(F)(F)F)[nH]c(=O)c1-c1ccccc1	none
CCOc1cccc(Nc2cc3n(c(=O)n2)CCc2cc(OC)c(OC)cc2-3)c1	FXN GAA850 act 9.6 | GAA30 counter inactive | FXN GAA850 conf 12
Cc1cccc(-n2nc3c(c2NC(=O)c2ccc4c(c2)OCO4)CS(=O)(=O)C3)c1C	none
Cc1nc2c(-c3ccc(F)cc3)cnn2c2c1CCC2	HSF-1 act 52, FXN GAA850 act 8.2, AHR act 71 | GAA30 counter 90 | FXN GAA850 conf 29
CC(C)C[C@@]12C(=O)N(c3cccc(F)c3)C(=O)N1[C@H](c1ccc(Br)cc1)[C@@H]1C(=O)N(C(C)(C)C)C(=O)[C@@H]12	FXN GAA850 act 17 | GAA30 counter 29 | FXN GAA850 conf 18
COc1cc(NC(=O)c2cc3ccccc3o2)c(OC)cc1Br	FXN GAA850 act 17.3 | GAA30 counter 24.1 | FXN GAA850 conf 15.9
CCCCOC(=O)/C=C/c1ccc(OC(=O)OC)c(OC(=O)OC)c1	FXN GAA850 act 10.2 | GAA30 counter 62.6 | FXN GAA850 conf 31.6
C=C1CCN([C@H](C(=O)Nc2ccc(OC)cc2)C(C)C)S(=O)(=O)c2ccccc21	FXN GAA850 act 9.5 | GAA30 counter inactive | FXN GAA850 conf 11.7
Cc1cc(=O)[nH]c(SCn2nnc3ccccc3c2=O)n1	none
CCOc1ccc(NC(=S)NCCCn2ccnc2)cc1	none
CCc1cccc(CC)c1NC(=O)COC(=O)c1ccc2c(c1)S(=O)(=O)c1ccccc1C2=O	FXN GAA850 act 14 | GAA30 counter 26 | FXN GAA850 conf inactive
CC(NS(=O)(=O)c1ccc(Br)cc1)C(c1cccs1)N1CCN(C)CC1 (stereo unspecified)	FXN GAA850 act 17 | GAA30 counter inactive | FXN GAA850 conf inactive
